According to the supplement of paper PMC6411743:
± gives the standard deviation of the averaged measurements. The full data set covers some 6,500 targets. This sample favours those with the largest changes.

Compound: Nc1ncnc2c1ncn2[C@@H]1O[C@H](COP(=O)(O)OP(=O)(O)OP(=O)(O)O)[C@@H](O)[C@H]1O [adenosine triphosphate]
Assay: NP40-soluble protein abundance relative to vehicle (solubility fold change) (ratio); higher = more soluble protein in presence of ATP
Summary of the method: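 Across three independent experiments, values are fold changes against the detergent-processed vehicle for each replicate, based on vsn-normalised intensities. The samples were Jurkat crude lysate treated with eight concentrations (0.1 to 10 mM) for 10 min at room temperature and then 3 min at 37 °C. Lysate was solubilised with 0.8% NP40 and benzonase, ultracentrifuged, and the supernatant analysed by TMT-labelled LC-MS/MS.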

Sequence of UniProt Q96NT0 (Q96NT0 whole entry, one chain of several): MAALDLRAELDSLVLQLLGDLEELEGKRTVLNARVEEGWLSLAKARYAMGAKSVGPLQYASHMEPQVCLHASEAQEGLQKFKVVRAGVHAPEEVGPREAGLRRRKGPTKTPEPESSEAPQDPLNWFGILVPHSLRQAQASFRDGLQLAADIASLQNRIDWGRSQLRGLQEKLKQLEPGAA
Sequence of UniProt Q96QF0 (Q96QF0 whole entry): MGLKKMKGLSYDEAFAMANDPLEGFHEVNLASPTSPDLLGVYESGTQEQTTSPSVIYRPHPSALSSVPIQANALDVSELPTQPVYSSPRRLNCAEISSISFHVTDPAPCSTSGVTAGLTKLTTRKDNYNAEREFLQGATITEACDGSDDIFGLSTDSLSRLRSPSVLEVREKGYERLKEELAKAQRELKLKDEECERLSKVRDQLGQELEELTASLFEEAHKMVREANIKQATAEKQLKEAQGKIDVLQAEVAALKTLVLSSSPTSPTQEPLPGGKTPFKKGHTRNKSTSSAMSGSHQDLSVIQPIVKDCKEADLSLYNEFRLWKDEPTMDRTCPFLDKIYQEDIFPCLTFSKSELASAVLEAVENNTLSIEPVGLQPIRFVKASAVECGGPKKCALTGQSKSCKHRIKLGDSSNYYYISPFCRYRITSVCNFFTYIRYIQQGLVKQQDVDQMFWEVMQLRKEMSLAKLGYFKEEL
Sequence of UniProt Q9NWZ3 (Q9NWZ3 whole entry): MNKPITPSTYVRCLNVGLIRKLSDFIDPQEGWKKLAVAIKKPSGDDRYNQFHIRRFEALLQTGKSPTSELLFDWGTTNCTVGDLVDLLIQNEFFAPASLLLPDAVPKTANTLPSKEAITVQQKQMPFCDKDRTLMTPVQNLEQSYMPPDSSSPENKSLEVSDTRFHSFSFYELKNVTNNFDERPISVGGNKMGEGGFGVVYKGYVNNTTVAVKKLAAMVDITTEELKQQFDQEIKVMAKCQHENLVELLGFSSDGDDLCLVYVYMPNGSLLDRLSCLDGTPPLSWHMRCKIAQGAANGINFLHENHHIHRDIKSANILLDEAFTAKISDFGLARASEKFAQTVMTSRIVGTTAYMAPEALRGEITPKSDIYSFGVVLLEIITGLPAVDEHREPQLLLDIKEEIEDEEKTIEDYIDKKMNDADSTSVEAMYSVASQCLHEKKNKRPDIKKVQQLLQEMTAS
Sequence of UniProt Q9H5N1 (Q9H5N1 whole entry): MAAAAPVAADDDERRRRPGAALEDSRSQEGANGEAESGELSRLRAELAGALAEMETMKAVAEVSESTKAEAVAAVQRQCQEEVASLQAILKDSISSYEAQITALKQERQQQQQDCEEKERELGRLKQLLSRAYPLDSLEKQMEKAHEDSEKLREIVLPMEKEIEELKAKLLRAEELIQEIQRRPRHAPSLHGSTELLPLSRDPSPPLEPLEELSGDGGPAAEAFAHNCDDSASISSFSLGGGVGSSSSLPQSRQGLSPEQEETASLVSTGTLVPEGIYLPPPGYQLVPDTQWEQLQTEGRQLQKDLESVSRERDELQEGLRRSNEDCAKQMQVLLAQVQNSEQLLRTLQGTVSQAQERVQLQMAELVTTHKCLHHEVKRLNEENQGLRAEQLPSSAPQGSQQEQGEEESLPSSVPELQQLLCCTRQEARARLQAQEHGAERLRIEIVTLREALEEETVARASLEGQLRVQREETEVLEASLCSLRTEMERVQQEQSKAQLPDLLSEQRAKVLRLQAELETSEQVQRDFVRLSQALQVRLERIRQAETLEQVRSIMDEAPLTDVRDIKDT
Sequence of UniProt Q9H6R4 (Q9H6R4 whole entry, one chain of several): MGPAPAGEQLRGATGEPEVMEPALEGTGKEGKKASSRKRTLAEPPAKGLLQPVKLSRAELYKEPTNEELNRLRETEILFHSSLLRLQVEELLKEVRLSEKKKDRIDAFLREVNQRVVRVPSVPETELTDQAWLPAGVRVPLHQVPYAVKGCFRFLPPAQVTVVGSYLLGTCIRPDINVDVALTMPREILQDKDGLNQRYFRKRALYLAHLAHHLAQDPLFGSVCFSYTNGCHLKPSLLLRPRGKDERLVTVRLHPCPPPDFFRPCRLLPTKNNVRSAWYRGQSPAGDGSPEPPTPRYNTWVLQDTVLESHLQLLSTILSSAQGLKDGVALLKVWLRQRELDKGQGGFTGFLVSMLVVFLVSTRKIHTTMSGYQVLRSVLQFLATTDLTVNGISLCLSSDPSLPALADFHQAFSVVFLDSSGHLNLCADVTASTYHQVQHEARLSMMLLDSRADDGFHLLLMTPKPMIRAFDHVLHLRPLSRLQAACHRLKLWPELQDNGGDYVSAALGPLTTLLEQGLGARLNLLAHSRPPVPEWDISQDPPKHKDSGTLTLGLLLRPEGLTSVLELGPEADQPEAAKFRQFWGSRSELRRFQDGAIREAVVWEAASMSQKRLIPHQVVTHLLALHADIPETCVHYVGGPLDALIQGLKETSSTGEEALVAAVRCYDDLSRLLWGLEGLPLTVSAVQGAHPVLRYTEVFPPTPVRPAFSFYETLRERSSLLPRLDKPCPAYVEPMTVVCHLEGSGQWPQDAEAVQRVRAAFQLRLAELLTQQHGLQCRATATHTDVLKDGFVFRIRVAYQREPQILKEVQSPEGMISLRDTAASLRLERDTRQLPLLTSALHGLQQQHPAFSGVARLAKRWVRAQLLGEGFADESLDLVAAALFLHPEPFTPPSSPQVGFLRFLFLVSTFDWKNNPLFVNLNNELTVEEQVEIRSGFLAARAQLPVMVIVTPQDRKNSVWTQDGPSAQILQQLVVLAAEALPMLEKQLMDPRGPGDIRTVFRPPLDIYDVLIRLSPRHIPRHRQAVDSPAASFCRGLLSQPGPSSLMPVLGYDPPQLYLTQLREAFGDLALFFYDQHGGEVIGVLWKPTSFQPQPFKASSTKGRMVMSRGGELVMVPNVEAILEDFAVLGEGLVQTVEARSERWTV
Sequence of UniProt Q9UBS0 (Q9UBS0 whole entry): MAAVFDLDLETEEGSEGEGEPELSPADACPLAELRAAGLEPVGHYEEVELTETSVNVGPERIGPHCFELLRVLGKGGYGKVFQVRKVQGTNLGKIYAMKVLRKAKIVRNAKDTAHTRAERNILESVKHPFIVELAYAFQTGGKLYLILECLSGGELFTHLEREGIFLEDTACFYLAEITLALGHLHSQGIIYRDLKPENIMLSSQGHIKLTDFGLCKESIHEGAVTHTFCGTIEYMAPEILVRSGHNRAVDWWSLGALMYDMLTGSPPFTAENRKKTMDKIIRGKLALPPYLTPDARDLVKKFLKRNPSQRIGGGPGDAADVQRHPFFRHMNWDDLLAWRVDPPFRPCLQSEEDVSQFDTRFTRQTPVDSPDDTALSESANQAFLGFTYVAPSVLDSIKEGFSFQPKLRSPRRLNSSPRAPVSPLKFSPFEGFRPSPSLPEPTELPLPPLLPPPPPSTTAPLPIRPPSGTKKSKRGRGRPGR
Sequence of UniProt Q9H6R0 (Q9H6R0 whole entry): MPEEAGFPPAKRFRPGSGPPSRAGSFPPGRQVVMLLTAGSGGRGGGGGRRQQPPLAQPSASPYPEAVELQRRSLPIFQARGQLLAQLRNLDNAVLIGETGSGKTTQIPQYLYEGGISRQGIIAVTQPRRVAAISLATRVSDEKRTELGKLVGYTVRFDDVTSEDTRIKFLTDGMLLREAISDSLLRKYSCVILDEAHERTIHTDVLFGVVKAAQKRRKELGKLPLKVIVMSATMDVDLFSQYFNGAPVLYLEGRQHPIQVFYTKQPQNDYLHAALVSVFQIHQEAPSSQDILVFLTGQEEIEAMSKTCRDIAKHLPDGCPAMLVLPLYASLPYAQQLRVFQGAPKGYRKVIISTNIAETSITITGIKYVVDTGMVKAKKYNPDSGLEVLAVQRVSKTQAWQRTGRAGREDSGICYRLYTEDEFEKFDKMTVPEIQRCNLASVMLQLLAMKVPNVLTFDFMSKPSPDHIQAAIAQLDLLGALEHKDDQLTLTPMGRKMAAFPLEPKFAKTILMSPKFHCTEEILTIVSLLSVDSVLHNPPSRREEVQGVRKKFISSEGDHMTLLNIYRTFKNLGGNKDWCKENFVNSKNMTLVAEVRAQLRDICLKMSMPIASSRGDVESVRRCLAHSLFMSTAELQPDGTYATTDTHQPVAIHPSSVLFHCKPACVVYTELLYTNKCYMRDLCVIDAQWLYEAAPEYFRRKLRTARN
Sequence of UniProt Q9BXR0 (Q9BXR0 whole entry): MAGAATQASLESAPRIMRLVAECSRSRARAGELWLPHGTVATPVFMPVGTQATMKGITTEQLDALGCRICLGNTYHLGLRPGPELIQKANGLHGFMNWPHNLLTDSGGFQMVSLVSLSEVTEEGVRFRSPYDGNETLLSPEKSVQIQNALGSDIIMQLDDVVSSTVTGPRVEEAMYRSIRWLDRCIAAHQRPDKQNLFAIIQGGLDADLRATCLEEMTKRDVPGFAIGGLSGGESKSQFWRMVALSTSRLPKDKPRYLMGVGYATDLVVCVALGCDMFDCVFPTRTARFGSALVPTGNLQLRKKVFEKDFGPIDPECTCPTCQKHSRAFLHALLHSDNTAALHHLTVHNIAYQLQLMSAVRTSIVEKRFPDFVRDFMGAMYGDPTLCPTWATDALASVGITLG
Sequence of UniProt Q9BTT6 (Q9BTT6 whole entry): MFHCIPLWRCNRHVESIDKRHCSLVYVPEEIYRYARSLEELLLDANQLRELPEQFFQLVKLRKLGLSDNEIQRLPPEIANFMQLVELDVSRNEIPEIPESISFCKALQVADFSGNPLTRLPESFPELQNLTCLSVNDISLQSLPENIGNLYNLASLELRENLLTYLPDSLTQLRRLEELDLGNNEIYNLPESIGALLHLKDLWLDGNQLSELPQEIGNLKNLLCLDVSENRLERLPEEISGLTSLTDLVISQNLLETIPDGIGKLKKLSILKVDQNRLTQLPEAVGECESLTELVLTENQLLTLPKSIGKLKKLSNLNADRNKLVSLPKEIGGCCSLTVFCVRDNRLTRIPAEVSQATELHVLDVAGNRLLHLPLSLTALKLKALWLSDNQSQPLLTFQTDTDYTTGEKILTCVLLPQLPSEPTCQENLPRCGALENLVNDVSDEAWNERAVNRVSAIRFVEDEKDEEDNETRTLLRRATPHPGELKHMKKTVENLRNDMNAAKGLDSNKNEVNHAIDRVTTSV

Target	NP40-soluble protein abundance (concentration: 1mM)	NP40-soluble protein abundance (concentration: 2mM)	NP40-soluble protein abundance (concentration: 4mM)	NP40-soluble protein abundance (concentration: 6mM)	NP40-soluble protein abundance (concentration: 8mM)	NP40-soluble protein abundance (concentration: 10mM)
LUC7L (UniProt Q9NQ29)	2.7 ± 0.14	2.9 ± 0.11	2.86 ± 0.17	3.28 ± 0.17	2.93 ± 0.17	3.11 ± 0.15
UniProt Q9NY12|Q9NY12-2	1.11 ± 0.061	1.18 ± 0.084	1.29 ± 0.067	1.41 ± 0.16	1.72 ± 0.15	1.93 ± 0.32
UniProt Q9BSW2-2	0.967 ± 0.041	1.01 ± 0.034	1.02 ± 0.02	1.01 ± 0.018	0.972 ± 0.0098	0.988 ± 0.04
QTRT1 (UniProt Q9BXR0)	1.01 ± 0.12	0.995 ± 0.091	1.02 ± 0.049	0.925 ± 0.14	0.994 ± 0.049	0.985 ± 0.051
DHX33 (UniProt Q9H6R0)	1.04 ± 0.059	1.1 ± 0.012	1.349 ± 0.0092	1.29 ± 0.089	1.44 ± 0.18	1.51 ± 0.2
UniProt Q9P035|H3BS72	1.1 ± 0.16	1.1 ± 0.11	1.1 ± 0.11	1.01 ± 0.091	1.1 ± 0.033	1.15 ± 0.083
DDX21 (UniProt Q9NR30)	1.29 ± 0.046	1.42 ± 0.042	1.65 ± 0.098	2.04 ± 0.17	2.53 ± 0.21	3.17 ± 0.13
UniProt Q9H6R4|Q9H6R4-4|A0A0A0MRW6|Q9H6R4-2	1.08 ± 0.049	1.03 ± 0.018	1.28 ± 0.027	1.31 ± 0.041	1.39 ± 0.15	1.72 ± 0.15
DDX23 (UniProt Q9BUQ8)	1.14 ± 0.052	1.23 ± 0.1	1.38 ± 0.13	1.52 ± 0.21	1.69 ± 0.17	1.81 ± 0.2
UniProt Q9BTT6	0.931 ± 0.073	0.916 ± 0.081	0.945 ± 0.049	0.967 ± 0.092	0.961 ± 0.092	0.922 ± 0.045
CCDC124 (UniProt Q96CT7)	1.08 ± 0.15	1.14 ± 0.089	1.3 ± 0.2	1.56 ± 0.2	1.64 ± 0.1	1.96 ± 0.36
UniProt Q9NQW7-3	1.01 ± 0.044	0.994 ± 0.029	0.968 ± 0.044	0.976 ± 0.052	0.991 ± 0.043	0.966 ± 0.036
ELMO1 (UniProt Q92556)	1.05 ± 0.05	1.04 ± 0.043	1.02 ± 0.036	1 ± 0.067	1.04 ± 0.038	1.05 ± 0.05
SAP30L (UniProt Q9HAJ7)	1.0942 ± 0.00039	1.12 ± 0.069	1.13 ± 0.092	1.185 ± 0.0041	1.11 ± 0.13	1.07 ± 0.082
IRAK4 (UniProt Q9NWZ3)	1.02 ± 0.042	1.03 ± 0.045	1.01 ± 0.051	0.985 ± 0.057	0.996 ± 0.043	0.988 ± 0.047
GTF2H4 (UniProt Q92759)	1.08 ± 0.072	1.04 ± 0.035	1.09 ± 0.059	0.975 ± 0.13	1.16 ± 0.069	1.12 ± 0.036
UniProt Q9GZP9|I3L1T3	0.935 ± 0.091	0.903 ± 0.083	0.946 ± 0.13	0.887 ± 0.12	0.944 ± 0.068	0.916 ± 0.11
UniProt Q96QF0|Q96QF0-2	0.996 ± 0.032	0.946 ± 0.021	1.03 ± 0.034	1.001 ± 0.0051	0.994 ± 0.062	0.979 ± 0.078
UniProt Q9NVX7-2|A0A075B6T4|Q9NVX7	1 ± 0.072	1.02 ± 0.066	1 ± 0.11	0.957 ± 0.095	1.05 ± 0.065	0.975 ± 0.036
SACS (UniProt Q9NZJ4)	1.09 ± 0.08	1.04 ± 0.072	1.08 ± 0.056	0.991 ± 0.075	1.102 ± 0.01	1.05 ± 0.042
UniProt Q9NUL5	0.948 ± 0.041	0.972 ± 0.048	0.921 ± 0.029	0.921 ± 0.057	0.908 ± 0.025	0.924 ± 0.035
UniProt Q9NVI7-2	1.54 ± 0.05	1.64 ± 0.086	1.8 ± 0.086	1.89 ± 0.29	2.2 ± 0.2	2.35 ± 0.26
RABEP2 (UniProt Q9H5N1)	0.967 ± 0.062	0.941 ± 0.036	0.929 ± 0.035	0.956 ± 0.046	0.905 ± 0.011	0.901 ± 0.039
UniProt Q9BS26	0.982 ± 0.043	0.956 ± 0.035	0.943 ± 0.057	0.945 ± 0.067	0.952 ± 0.06	0.941 ± 0.054
UniProt Q9UBS0	1.1 ± 0.063	1.11 ± 0.082	1.12 ± 0.088	1.05 ± 0.053	1.15 ± 0.14	1.09 ± 0.11
CDK5RAP3 (UniProt Q96JB5)	0.997 ± 0.041	1.05 ± 0.066	1.08 ± 0.065	1.11 ± 0.068	1.12 ± 0.045	1.14 ± 0.099
UniProt Q9BTX1|Q9BTX1-2|Q9BTX1-5|Q9BTX1-6	1.01 ± 0.076	1.01 ± 0.071	1.03 ± 0.1	0.996 ± 0.13	1.06 ± 0.044	1.08 ± 0.084
UniProt Q96NT0|B8ZZ99	0.832 ± 0.11	0.87 ± 0.12	0.886 ± 0.061	0.84 ± 0.16	0.863 ± 0.11	0.849 ± 0.16
UniProt Q9NUQ7|D6RA67	1.09 ± 0.15	1.07 ± 0.13	1.05 ± 0.093	0.95 ± 0.18	1.08 ± 0.072	1.02 ± 0.091
PUS7 (UniProt Q96PZ0)	0.969 ± 0.059	0.974 ± 0.057	0.967 ± 0.034	0.941 ± 0.076	0.963 ± 0.03	0.968 ± 0.036
